The values that follow come from PubChem BioAssay AID652126 (The Scripps Research Institute Molecular Screening Center, 2013).

The whole screen tested about 370,000 compounds, of which about 3,700 (1%) were called active. For the sample, actives were picked, then their nearest neighbours and some compounds at random. Values without a mark were called inactive.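 The calls were made as follows: active = activation above the mean over all tested compounds plus 3 SD (cut at about 0.9% in these data); inactive = the rest.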

For this assay, the system named is Nuclear hormone receptor DAF-12 (Strongyloides stercoralis). Description: S. stercoralis DAF-12 nuclear receptor activators, primary screen, cell-based, luminescence, HEK293, GRIP1 co-expression, lit1-tk-luc (AID 652126).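 Also: 0% = DMSO-only wells and 100% = 3 µM delta7-dafachronic acid wells.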 Conditions: HEK293 ssDAF-12/GRIP1 lit1-tk-luc reporter, at 6.8 µM, stronger effect = higher value.
With `Cc1ccccc1CCC[C@@H](CC1CCCCC1)CN(C)C(=O)Oc1ccccc1`, the activation is -1.05%.
With `COc1ccc(CNCCc2c[nH]c3ccccc23)cc1OC`, the activation was 1.6% (active).
With `c1cncc(CNCCc2c[nH]c3ccccc23)c1` the figure was -0.72%.
To `O=C(CSC1c2ccccc2-c2ccccc21)N/N=C/c1ccccc1` belongs -0.76%; to `CCOP(=S)(OCC)C(O)CCCCCn1c(=O)c(F)cn(C2CCCO2)c1=O` (stereo not given), 1.73% (active); to `CN(C)c1nc(N(C)C)nc(N(C#N)CCCl)n1`, -1.19%.
As to `N#CC1=C(N)Oc2c(c(=O)oc3ccccc23)C1c1ccccc1OC(=O)c1cccs1` (stereo not given), the activation was 1.09% (active).
With `Cc1ccc(OC(=O)N(C)C[C@@H]2OCc3cnnn3CCCC(=O)N([C@H](C)CO)C[C@@H]2C)cc1` the figure was -0.97%; with `Clc1ccc2nc3c(c(-c4ccccc4)c2c1)CNCC3`, -0.92%; with `COc1ccc(C2C=C(C)Oc3c2c(=O)oc2ccccc32)cc1OC` (stereo not given), -0.69%.
With `COP(=O)(Sc1ccccc1)C(Cc1ccccc1)NC(=O)OCc1ccccc1` (stereo not given) the figure was -1.15%; with `C[C@]12CCC3C(CC[C@H]4[C@H](O)[C@H](O)CC[C@]34C)C1CC[C@@H]2O` (stereo not given in full), -0.82%; with `CN(C)S(=O)(=O)c1cc(C(=O)N2CCC(C(=O)O)(c3ccccc3)CC2)ccc1Cl`, -1.1%.
`COc1c(O)ccc2c1-c1c3c(cc4c1C(C2)N(C)CC4)OCO3` (stereo not given): the activation is -0.77%.
`CO[C@H]([C@H](C)/C=C/N(C)C=O)[C@@H](C)C(=O)CC[C@H](C)[C@H](O)[C@H](C)[C@H]1OC(=O)/C=C/C(C)=C/[C@H](O)[C@H](OC)C[C@@H]2C=CC[C@@H](C[C@H](OC)[C@@]3(CO3)[C@@H](OC)C[C@@H](OC)[C@@H]1C)O2`: the activation was -0.84%.
With `CCNc1nc2[nH]c(=O)c3c(c2s1)OC(N)=C(C#N)C3c1cccs1` (stereo not given) the figure was -0.98%; with `COc1ccc(CNCCc2ccc3c(c2)OCO3)c(OC)c1OC`, -0.57%.
With `COc1ccc2c(c1)NP(=S)(c1ccccc1)N2` (stereo not given), the activation is 1.75% (active).
`O=c1c2ccccc2nc(/C=C/c2ccc(F)cc2)n1-c1ccccc1O`: the activation was -0.65%.
Turning to `Cc1cc(C)c2c(c1)NP(=S)(c1ccccc1)N2` (stereo not given), the activation was -0.09%.
